Assay in all cases: glycan array binding signal (z-score within array); higher = stronger binding
What all share (settings): glycan notation: IUPAC condensed, linker removed

The target in assay [1] is GlcNAc(b1-3)[GlcNAc(b1-6)]GlcNAc(b1-4)GlcNAc. In short, it runs like this: (§1)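 The binding signal is a Z-score computed within each array and averaged over linkers. Arrays of the same protein sequence at different concentrations or buffers were also averaged together. Data originate from 3228 arrays in the Consortium for Functional Glycomics database, kept only where the protein sequence was available.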

Assay [2] concerns the target GlcNAc(b1-4)[GlcNAc(b1-6)]GalNAc. In short, it runs like this:
as §1

The target in assay [3] is GlcNAc6S(b1-3)Gal(b1-4)GlcNAc. A digest of the protocol:
as §1

The target of another assay is Man(a1-2)Man(a1-3)Man. A digest of the protocol:
as §1

Assay [4] has as its target Man(a1-2)Man(a1-3)[Man(a1-2)Man(a1-6)]Man(a1-6)[Man(a1-2)Man(a1-2)Man(a1-3)]Man. A digest of the protocol:
as §1

In assay [5] the target is Man(a1-3)[Man(a1-6)]Man(a1-6)[Man(a1-2)Man(a1-3)]Man(b1-4)GlcNAc(b1-4)GlcNAc. In short, it runs like this:
as §1

Assay [6] has as its target Man(a1-3)[Man(a1-6)]Man(a1-6)[Man(a1-3)]Man(b1-4)GlcNAc(b1-4)GlcNAc. A digest of the protocol: as §1
Assay [7] concerns the target Neu5Ac(a2-3)Gal(b1-3)GlcNAc. In short, it runs like this:
as §1

Assay [8] concerns the target Neu5Ac(a2-3)Gal(b1-4)GlcNAc(b1-3)Gal(b1-4)GlcNAc(b1-3)Gal(b1-4)GlcNAc(b1-2)Man(a1-3)[Neu5Ac(a2-3)Gal(b1-4)GlcNAc(b1-3)Gal(b1-4)GlcNAc(b1-3)Gal(b1-4)GlcNAc(b1-2)Man(a1-6)]GalNAc. A digest of the protocol: as §1
The target in assay [9] is Neu5Ac(a2-3)Gal(b1-4)GlcNAc(b1-3)Gal(b1-4)GlcNAc(b1-3)GalNAc. A digest of the protocol:
as §1

Assay [10] addresses Neu5Ac(a2-3)Gal(b1-4)[Fuc(a1-3)]GlcNAc(b1-3)GalNAc. A digest of the protocol: as §1
A further assay has as its target Neu5Ac(a2-6)Gal. In short, it runs like this: as §1
Assay [11] addresses Neu5Ac(a2-6)Gal(b1-4)GlcNAc(b1-3)Gal(b1-4)GlcNAc(b1-3)Gal(b1-4)GlcNAc. In short, it runs like this: as §1
The target of assay [12] is Neu5Ac(a2-6)Gal(b1-4)GlcNAc(b1-3)Gal(b1-4)GlcNAc(b1-3)Gal(b1-4)GlcNAc(b1-2)Man(a1-3)[Neu5Ac(a2-6)Gal(b1-4)GlcNAc(b1-3)Gal(b1-4)GlcNAc(b1-3)Gal(b1-4)GlcNAc(b1-2)Man(a1-6)]GalNAc. In short, it runs like this:
as §1

The target of assay [13] is Neu5Ac(a2-6)Gal(b1-4)GlcNAc(b1-3)Gal(b1-4)GlcNAc(b1-6)[Gal(b1-3)]GalNAc. In short, it runs like this:
as §1

Assay [14] deals with Neu5Ac(a2-8)Neu5Ac(a2-3)Gal(b1-3)GalNAc(b1-4)[Neu5Ac(a2-8)Neu5Ac(a2-3)]Gal(b1-4)Glc. A digest of the protocol: as §1
For assay [15], the target named is Neu5Ac(a2-8)Neu5Ac(a2-8)Neu5Ac(a2-3)[Gal(b1-3)GalNAc(b1-4)]Gal(b1-4)Glc. A digest of the protocol: as §1
The target of assay [16] is Neu5Ac(b2-6)Gal(b1-4)GlcNAc. In short, it runs like this: as §1
Assay [17] has as its target Neu5Gc(a2-3)Gal(b1-4)GlcNAc. A digest of the protocol:
as §1

The source of these data is the supplement of paper PMC8728848.

The entries come from a sample that favours the strongest signals as a whole.

B1: ECA (Erythrina cristagalli), P83410 (protein)
chain: VETISFSFSEFEPGNDNLTLQGAALITQSGVLQLTKINQNGMPAWDSTGRTLYTKPVHMWDSTTGTVASFETRFSFSIEQPYTRPLPADGLVFFMGPTKSKPAQGYGYLGVFNNSKQDNSYQTLAVEFDTFSNPWDPPQVPHIGIDVNSIRSIKTQPFQLDNGQVANVVIKYDAPSKILHVVLVYPSSGAIYTIAEIVDVKQVLPDWVDVGLSGATGAQRDAAETHDVYSWSFQASLPE
Regarding B1, the “glycan array binding signal (z-score)” value in [1] is -0.277; in assay [2], -0.228; in assay [3], -0.243; in the assay with Man(a1-2)Man(a1-3)Man, -0.285; in [4], -0.091; in [5] it was 1.29. Moreover, the “glycan array binding signal (z-score)” value in assay [6] is -0.177; in assay [7], -0.269; in assay [8], 7.35; in [9], -0.407; in assay [10], 0.567; with Neu5Ac(a2-6)Gal it was -0.208. Also, the “glycan array binding signal (z-score)” value in assay [11] was -0.578; in [12] it was 5.2; in [13], 0.104; in assay [14], -0.352; in assay [15] it was 0.194; in [16], -0.088. For the same molecule, in assay [17], the “glycan array binding signal (z-score)” value was -0.327.
